Unmarked numbers belong to inactive results. Records with an inconclusive call do not appear. Calls of active or inactive are those of the source. The call rests on the fitted dose curve; in most records, active means well fitted curve in the direction sought with a large enough effect; inconclusive means small, poorly fitted or top-dose-only effect, or another doubt; inactive means no such curve, though single readings can be large; an effect the other way counts as inactive or inconclusive.

The nature of assay [1]: Cell Viability - H-4-II-E (AID 543).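 Further: cells exposed to compound for 40 hours; on the % scale 0 is the no-effect control and ±100 the full control effect; nearly all actives have a fitted effect of over 35% in size.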 A digest of the protocol:
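Here, cytotoxicity is measured in the rat hepatoma line H-4-II-E as loss of intracellular ATP after 40 hr compound treatment, detected by luciferase luminescence.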

Assay [2] in a line: Cell Viability - SH-SY5Y (AID 544).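 Further: cells exposed to compound for 40 hours; nearly all actives have a fitted effect of over 55% in size.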 The note with it: SH-SY5Y neuroblastoma cell viability; viability change, negative = cytotoxic: at 92.2 µM (top of the series). The procedure, abridged: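 Cytotoxicity is scored as a concentration-dependent fall in intracellular ATP in human SH-SY5Y cells treated 40 hr in complete culture medium. Potency is expressed as AC50 from a Hill equation fit.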

Assay [3] is described as follows: Cell Viability - Renal Proximal Tubule (AID 545).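 Further: cells exposed to compound for 40 hours; nearly all actives have a fitted effect of over 40% in size.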 The procedure, abridged: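 Primary rat renal proximal tubule cells (1000/well) were treated with compounds for 40 hr at 37 °C in complete medium. Intracellular ATP was measured by CellTiter-Glo luminescence, and AC50 values came from Hill-equation fits of concentration-response data.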
Assay [4] is described as follows: Cell Viability - Mesenchymal (AID 546).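 Further: cells exposed to compound for 40 hours before reading.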 A digest of the protocol: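 Normal human renal glomerulus-derived kidney mesenchymal cells, 1000 per well in complete medium, were treated with compounds for 40 hr at 37 °C. Viability was read as intracellular ATP by CellTiter-Glo luminescence; AC50 values came from Hill-equation fits of qHTS concentration-response data.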

The nature of assay [5]: Cellular Toxicity (caspase-3) HepG2 (AID 654).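 Further: cells exposed to compound for 16 hours before reading; 0% = DMSO alone and 100% = caspase signal from 100 µM tamoxifen.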 The procedure, abridged:
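qHTS, HepG2, 1500 cells/well, complete medium; cpd 16 h 37 °C; Caspase-Glo 3/7, 20 min RT; lum. Norm: DMSO vs 100 uM tamoxifen; AC50 Hill fit.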

The nature of assay [6]: Cellular Toxicity (caspase-3) Jurkat (AID 655).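 Further: cells exposed to compound for 16 h at 37 °C before reading.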 The note with it: Jurkat caspase-3 activation, luminescence; caspase-3 activation: at 92.2 µM (top of the series), DMSO = 0%, tamoxifen = 100%. A digest of the protocol:
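Jurkat cells (5000/well) in complete medium were treated with compounds for 16 hr at 37 °C, then Caspase-Glo 3/7 luminescence was read after 20 min at room temperature. Data normalized to DMSO (basal) and 100 uM tamoxifen (100%); AC50 from Hill fit.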

Assay [7] is described as follows: Cellular Toxicity (caspase-3) HUV-EC-C (AID 656). The procedure, abridged: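 HUV-EC-C endothelial cells, 1000/well, were pre-incubated 5 hr at 37°C, then exposed to compounds for 16 hr at 37°C. Caspase-Glo 3/7 luminescence was read after 20 min at room temperature. AC50 came from Hill fits, normalized to DMSO and 100 uM tamoxifen.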
The nature of assay [8]: Cellular Toxicity (caspase-3) SHSY5Y (AID 657). The procedure, abridged: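 SH-SY5Y human neuroblastoma cells (1500/well) were treated with compounds for 16 h at 37 °C, then Caspase-Glo 3/7 luminescence was read after 1 h at room temperature. Data normalized to DMSO and 10 uM staurosporine; AC50 from Hill fits.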
The nature of assay [9]: Cellular Toxicity (caspase-3) BJ (AID 658).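 Further: 0% = DMSO basal and 100% = 10 µM staurosporine.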 A digest of the protocol: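 Luminescent aminoluciferin-substrate cleavage reports caspase 3/7 activity in normal human BJ fibroblasts after 16 hr compound exposure at 37 °C. Normalized to DMSO (basal) and 10 uM staurosporine (100%); AC50 from Hill fit of concentration-response.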
Assay [10] can be described thus: Cellular Toxicity (caspase-3) MRC-5 (AID 659).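 Further: 0% = DMSO basal and 100% = 10 µM staurosporine.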 A digest of the protocol:
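Luminescence from caspase-cleaved aminoluciferin substrate (Caspase-Glo 3/7, 1 hr RT) reports caspase 3/7 activity in MRC-5 lung fibroblasts after 16 hr compound exposure. Normalized to DMSO basal and 10 uM staurosporine as 100%; AC50 from Hill fits.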

A short description of assay [11]: Cellular Toxicity (caspase-3) Mesangial (AID 660).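 Further: combined caspase 3 and 7 activity read by Caspase-Glo luminescence; cells exposed to compound for 16 h before the caspase read.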 The note with it: mesangial cells, normalized: DMSO 0%, 100 µM tamoxifen 100%; at 91.7 µM (top of the series). The procedure, abridged: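 Concentration-response qHTS: compound-induced rise in caspase 3/7 luminescence in human mesangial cells after 16 h, normalized to DMSO and 100 uM tamoxifen controls.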
A short description of assay [12]: Cellular Toxicity (caspase-3) SK-N-SH (AID 661).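 Further: 0% = DMSO basal and 100% = 10 µM staurosporine.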 A digest of the protocol: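 Caspase 3/7 activation is measured as a luminescence increase from aminoluciferin released by substrate cleavage in SK-N-SH cells after 16 hr compound treatment; values are AC50 from concentration-response curves.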
Assay [13] in a line: Cellular Toxicity (caspase-3) H-4-II-E (AID 663).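 Further: cells exposed to compound for 16 hr before readout.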 The note with it: H-4-II-E rat hepatoma, scaled: DMSO 0%, 100 µM tamoxifen 100%; at 92.2 µM (top of the series). The procedure, abridged:
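Luminescence from caspase-cleaved aminoluciferin substrate, read 20 min after reagent addition, reports caspase 3/7 activation in rat H-4-II-E cells after 16 hr compound exposure. Normalized to DMSO (basal) and 100 uM tamoxifen (100%); AC50 from Hill fits.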

Assay [14] in a line: Cellular Toxicity (caspase-3) Hek293 (AID 664).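 Further: cells exposed to compound for 16 h at 37 °C before readout.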 The note with it: HEK293 caspase-3 activation, DMSO = 0%, 100 µM tamoxifen = 100%; at 92.2 µM (top of the series). The procedure, abridged:
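Activation of caspase-3/7 is measured as increased luminescence from cleaved peptide-aminoluciferin substrate in HEK293 cells treated 16 hours at 37 °C. AC50 values come from Hill-equation fits of concentration-response data.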

Assay [15] in a line: Cellular Toxicity (caspase-3) N2a (AID 665).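 Further: compound exposure lasted 16 h at 37 °C before readout.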 A digest of the protocol:
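Plated mouse neuroblastoma N2a cells received titrated compounds for 16 h in complete medium. Caspase activity was then detected with a peptide-aminoluciferin luminescent reagent.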

Assay [16] in a line: Cellular Toxicity (caspase-3) NIH 3T3 (AID 666).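 Further: 0% = DMSO basal and 100% = 100 µM tamoxifen stimulation.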 A digest of the protocol:
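Concentration-response qHTS in NIH 3T3 mouse fibroblasts scores caspase-3/7 activation as rising luminescence after 16 hr compound exposure. Signals are scaled between DMSO-only and 100 uM tamoxifen.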

Assay [17] can be described thus: Cellular Toxicity (caspase-3) Renal Proximal Tubule (AID 667).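 Further: cells exposed to compound for 16 hours at 37 °C before detection; 0% = DMSO basal and 100% = 10 µM staurosporine.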 The note with it: Potency: caspase-3 activation. The procedure, abridged:
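Primary rat proximal tubule cells, 1000/well, 5 h plating at 37 °C, then compound 16 h at 37 °C. Caspase-Glo 3/7 reagent, 1 h RT, luminescence. Normalized to DMSO (basal) and 10 uM staurosporine (100%); Hill-fit AC50.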

For assay [18], the target named is Cytochrome P450 3A4 (Homo sapiens) (UniProt P08684). Put plainly: qHTS Assay for Inhibitors and Substrates of Cytochrome P450 3A4 (AID 884). Further: nearly all actives have a fitted effect of over 50% in size. Further: potency means the concentration at half of the fitted maximal effect. A digest of the protocol: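 20 nM human CYP3A4 with 25 uM Luciferin-PPXE (at KM) in 200 mM KPO4, preincubated 10 min with compound; NADPH regeneration started a 60 min RT reaction. Luciferin detected by luminescence, normalized to 57 uM ketoconazole as full inhibition.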
Sequence of Cytochrome P450 3A4 (Homo sapiens) (P08684 whole entry, looked up): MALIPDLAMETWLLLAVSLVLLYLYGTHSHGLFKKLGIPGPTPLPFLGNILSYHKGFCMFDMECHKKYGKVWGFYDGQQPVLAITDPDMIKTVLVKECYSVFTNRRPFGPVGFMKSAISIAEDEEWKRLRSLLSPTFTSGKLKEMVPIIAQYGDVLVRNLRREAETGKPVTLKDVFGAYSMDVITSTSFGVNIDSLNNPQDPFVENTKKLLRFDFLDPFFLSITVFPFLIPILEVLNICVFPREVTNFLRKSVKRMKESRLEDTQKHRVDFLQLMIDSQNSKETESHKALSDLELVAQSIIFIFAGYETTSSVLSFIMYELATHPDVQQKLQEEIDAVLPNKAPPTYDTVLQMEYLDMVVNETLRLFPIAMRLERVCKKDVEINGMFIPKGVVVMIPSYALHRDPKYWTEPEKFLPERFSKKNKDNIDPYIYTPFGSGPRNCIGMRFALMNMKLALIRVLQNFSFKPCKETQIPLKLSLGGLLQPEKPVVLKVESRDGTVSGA
In general terms: qHTS replaces the single test concentration by a dilution series.

Assay [19] has the same target. Put plainly: qHTS Assay for Activators of Cytochrome P450 3A4 (AID 885). Further: nearly all actives have a fitted effect of over 65% in size. A digest of the protocol:
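Human CYP3A4 (20 nM) with Luciferin-PPXE at 25 uM (its KM) in 200 mM KPO4; 10 min compound preincubation, then NADPH regeneration and 60 min reaction at RT. Luciferin read by luminescence; normalized to 57 uM ketoconazole full inhibition.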

Assay [20] can be described thus: Cell Viability - LYMP2-001 (AID 921).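 Further: 0% = DMSO only and full inhibition = tetraoctylammonium bromide control wells; nearly all actives have a fitted effect of over 70% in size.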 A digest of the protocol:
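Human lymphoblastoid cells (Coriell), 2500 per well, were preincubated 5 hr at 37 C, then exposed to compounds in complete medium for 24 hr at 37 C. Cellular ATP was read by CellTiter-Glo luminescence; AC50 from Hill fits of concentration-response data.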

Turning to `O=C1NC(=O)c2cc([N+](=O)[O-])ccc21`, the Potency result in assay [1], in assay [2], in [3], in [4], in assay [5] and in assay [17] was “inactive” throughout. Moreover, the Potency entry in assay [20] was “inactive”. Further, the caspase-3 activation was 0.91% in assay [6], -0.781% in assay [11], -0.832% in [13] and -0.133% in assay [14]. In addition, the compound was classed as inactive in assay [7], in assay [8], in assay [9], in [10], in assay [12] and in assay [15]. Besides, the compound was classed as inactive in [16] and in assay [19]. The Potency in assay [18] was 15.8 µM (active).

As for `CCCC(Cl)CCCC(Cl)CCC(Cl)CCC(Cl)CCC(Cl)CCCC(Cl)CCC` (stereo not given), the Potency entry in assay [1], in assay [2], in [3], in assay [4], in assay [5] and in assay [17] was “inactive” throughout. In addition, the Potency entry in assay [18] and in assay [20] was “inactive” throughout. Moreover, the caspase-3 activation in assay [6] was -0.794%; in assay [11] it was 1.24%; in assay [13], 0.272%; in [14], -1.03%. Also, the call in assay [7], in assay [8], in assay [9], in assay [10], in assay [12] and in assay [15] was inactive. Besides, in [16], the compound was called inactive.

For the compound `O=C(O[C@@H](C(=O)O)[C@@H](OC(=O)c1ccccc1)C(=O)O)c1ccccc1`, the Potency entry in assay [1], in assay [2], in assay [3], in assay [4], in assay [5] and in assay [17] was “inactive” in each case. Moreover, the Potency result in [18] and in assay [20] was “inactive” in each case. Besides, the caspase-3 activation in [6] was 1.56%; in assay [11], 0.793%; in assay [13] it was 0.201%; in [14] it was -0.248%. Besides, the result in assay [7], in assay [8], in [9], in assay [10], in assay [12] and in assay [15] was inactive. Besides, the call in assay [16] was inactive.

With `OCCO`, the Potency result in assay [1], in assay [2], in assay [3], in [4], in assay [5] and in assay [17] was “inactive” throughout. In addition, the Potency entry in assay [18] and in assay [20] was “inactive” throughout. The caspase-3 activation in assay [6] is 1.1%; in [11], -0.444%; in assay [13], -0.0515%; in [14] it was 0.819%. Besides, the result in assay [7], in [8], in assay [9], in assay [10], in [12] and in assay [15] was inactive. For the same compound, the call in [16] was inactive.

For `O=Cc1ccc(CO)o1`, the Potency entry in assay [1], in assay [2], in assay [3], in assay [4], in [5] and in [17] was “inactive” each time. Also, the Potency result in assay [18] and in assay [20] was “inactive” throughout. The caspase-3 activation was -0.436% in [6], -0.0811% in assay [11], 1.58% in assay [13] and -1.08% in assay [14]. Moreover, the call in [7], in [8], in assay [9], in [10], in [12] and in assay [15] was inactive. Besides, the result in assay [16] was inactive.

Consider `COC(=O)CCC(=O)OC`, for which the Potency entry in [1], in assay [2], in assay [3], in assay [4], in [5] and in assay [17] was “inactive” in each case. For the same compound, the Potency result in assay [18] and in assay [20] was “inactive” in each case. In addition, the caspase-3 activation is 1.38% in assay [6], -0.284% in [11], 0.845% in [13] and -0.32% in assay [14]. Also, the compound was classed as inactive in [7], in [8], in assay [9], in assay [10], in [12] and in assay [15]. The call in assay [16] was inactive.

Source of the values: PubChem BioAssay (NCATS).
